Each structure is given as a SMILES string. Values without a mark were called inactive. Calls of active or inactive are those of the source. The call rests on the fitted dose curve; in most records, active means well fitted curve in the direction sought with a large enough effect in the repeat runs; inconclusive means weak or mixed curves; inactive means flat fitted curve, though single readings scatter.
On the % scale 0 is the no-effect control and ±100 the full control effect.

The test is described as follows: qHTS assay to test for compound auto fluorescence at 460 nm (blue) in HepG2 cell free culture (AID 720685). Particulars: Cell-free culture medium, blue autofluorescence 405/460 nm; series mostly up to 91.3 µM. An excerpt:
U.S. Tox21 Program National Center for Advancing Translational Sciences [NCATS] NIH Chemical Genomics Center [NCGC] U.S. Environmental Protection Agency [EPA] National Institutes of Environmental Health Sciences [NIEHS] National Toxicology Program [NTP] U.S. Food and Drug Administration [FDA] Tox21 Assay Overview: Compound auto fluorescence often interferes with screening of the compound library against various biological targets and signaling pathways. Some of these compounds may have fluorophoric properties. Such properties may interfere with the assay outputs resulting in false positives and/or negatives. To decrease such complications and ensure the compound activities are relevant in terms of biological response, the Tox21 10K compound library was screened for auto fluorescence. From the fluorophores used as reporter signals in our screening assays, the auto fluorescence equivalencies of compounds against three fluorophores have been evaluated: Triamterene, Fluorescein and Rose Bengal sodium for blue, green and red fluorescence, respectively. The fluorescence intensities were measured using Excitation/Emission wavelengths at 405/460nm, 485/535nm and 540/590nm for blue, green and red labels, respectively. This assay includes the blue fluorescence data.
Tox21 Assay Protocol Summary: 5 uL of culture medium (MEM containing 10% FBS) per well was dispensed into black wall/clear bottom 1536-well plates using a Multidrop Combi Dispenser (ThermoFisher Scientific, Waltham, MA). After 23 nL compound or DMSO vehicle was transferred into assay plate by a pintool work station (Kalypsys, San Diego, CA), fluorescence intensities in the assay plates were measured by an Envision (PerkinElmer, Shelton, CT) plate reader using three labels for measuring blue, green and red fluorescence at […] 460, 535 and 590nm respectively.
(In general: In qHTS, concentration-response curves come from the screen itself.)
As to `Cc1ccc([N+](=O)[O-])cc1Cl`, the compound was classed as inactive.

With `CC[C@H]1CC[C@H](NCc2cc3c(cc2OC)[C@H]2C[C@H]2C(=O)N3C)[C@H](c2ccccc2)N1`, the result was inactive.

As for `O=C(O)[C@@H](O)[C@H](O)[C@H](O)[C@@H](O)C(=O)O`, the compound was classed as inactive.

Take `NC(=O)Cc1cccc(C(=O)c2ccccc2)c1N`: the compound was called inactive.

`O=C(O)c1ccccc1Nc1cc(Cl)ccc1C(=O)O`: the result was inactive.

On to `Nc1ccc(Oc2ccc(N)c(N)c2)cc1`, for which the outcome was inactive.

Consider `CN1CCN(c2c(F)cc3c(=O)c(C(=O)O)cn4c3c2SCC4)CC1`, for which the result was inactive.

As to `CC(C)=CCC[C@](C)(O)[C@@H]1CC=C(C)CC1`, the outcome was inactive.

Regarding `O=C(O)c1cccc(Cl)c1Cl`, the result was inactive.

As to `CCC(=O)c1ccc2c(c1)N(CCCN(C)C)c1ccccc1S2`, the result was inactive.

As for `CN(CCCN1c2ccccc2CCc2ccccc21)CC(=O)c1ccc(Cl)cc1`, the result was inactive.

On to `CS(=O)(=O)c1ccc([C@@H](O)[C@@H](CF)NC(=O)C(Cl)Cl)cc1`, for which the fluorescence, % of fluorescent control was -0.0062% [at 18.6 µM].

In the case of `COC(=O)c1ccc2cc(C(=O)OC)ccc2c1`, the fluorescence, % of fluorescent control is -0.114% [at 18.6 µM].

In the case of `CCCCOc1cc(C(=O)NCCN(CC)CC)c2ccccc2n1`, the fluorescence, % of fluorescent control is 0.0544% [at 18.6 µM].

Turning to `CN(C)CC[C@@H](c1ccc(Cl)cc1)c1ccccn1`, the compound was called inactive.

Take `CCN(CC)CCOc1ccc(Cc2ccccc2)cc1`: the compound was classed as inactive.

In the case of `C[C@@H]1CN(c2c(F)c(F)c3c(=O)c(C(=O)O)cn(C4CC4)c3c2F)C[C@H](C)N1`, the outcome was inactive.

Take `CCCCCCCCCCCCCCCCOP(=O)([O-])OCC[N+](C)(C)C`: the outcome was inactive.

In the case of `C=Cc1ccccc1`, the outcome was inactive.

Consider `CC(=O)OC(C)OC(C)=O`, for which the compound was classed as inactive.

`CC(=O)N(CC(O)CN(C(C)=O)c1c(I)c(C(=O)NCC(O)CO)c(I)c(C(=O)NCC(O)CO)c1I)c1c(I)c(C(=O)NCC(O)CO)c(I)c(C(=O)NCC(O)CO)c1I` (stereo not given): the fluorescence, % of fluorescent control was -0.0088% [at 18.6 µM].

On to `CC(=O)N[C@@H](CC(C)C)C(=O)O`, for which the outcome was inactive.

On to `CCOC(=O)c1ccccc1O`, for which the compound was classed as inactive.

Take `CC/C=C\CCOC(=O)C(C)C`: the outcome was inactive.

Consider `CCC1(C)NC(=O)NC1=O` (stereo not given), for which the result was inactive.

For `CCCNC(C)C(=O)Nc1c(C)csc1C(=O)OC` (stereo not given), the fluorescence, % of fluorescent control was -0.0067% [at 18.6 µM].

On to `CCOc1ccccc1N`, for which the compound was called inactive.

`O=C(Cl)c1cccc([N+](=O)[O-])c1`: the call was inactive.

Regarding `CCCCC1CCC(=O)O1` (stereo not given), the call was inactive.

With `CC(C)(C)c1ccc(OC(=O)c2ccccc2O)cc1`, the outcome was inactive.

Regarding `O=C(O)[C@@H]1CSCN1`, the call was inactive.

In the case of `C1CSCCS1`, the result was inactive.

Regarding `CCCCCCCCOC(=O)CCCCCCCCC(=O)OCCCCCCCC`, the result was inactive.

`FC(F)(F)C(F)(F)C(F)(F)C(F)(F)C(F)(F)C(F)(F)C(F)(F)C(F)(F)Br`: the result was inactive.

On to `CCOc1ccc(NS(=O)(=O)c2ccc(N)cc2)nn1`, for which the result was inactive.

`CC(C)(C)c1cccc(O)c1`: the compound was classed as inactive.

As to `C=CC1CO1` (stereo not given), the call was inactive.

Consider `CN1CCN(C2=Nc3cc(F)ccc3Cc3ccccc32)CC1`, for which the result was inactive.

For the compound `NC/C=C/C(=O)O`, the result was inactive.

`Cc1c(N)cccc1N`: the compound was called inactive.

Source of the values: PubChem BioAssay (Tox21).
